Source: PubChem BioAssay

Tests used:
[1] = tested on: Botulinum neurotoxin type F light chain protease (Clostridium botulinum); assay: Clostridium botulinum type F light chain protease inhibitors, microsphere substrate cleavage, validation (AID 588459); conditions: multiplex microsphere protease substrate cleavage assay, flow cytometry; at 10 µM; stronger effect = higher value
[2] = molecular target: Botulinum neurotoxin type A (Clostridium botulinum) (UniProt P0DPI0); assay: BoNT/A light chain protease inhibitors, biochemical, multiplex microsphere flow cytometry, validation set (AID 588460); conditions: at 10 µM, stronger effect = higher value
[3] = molecular target: Lethal factor (Bacillus anthracis) (UniProt P15917); assay: Bacillus anthracis lethal factor inhibition, microsphere flow cytometry protease assay, validation at 10 µM (AID 588461); conditions: multiplex microsphere protease cleavage assay, stronger effect = higher value

Measured: inhibition

CCn1cc(C(=O)O)c(=O)c2ccc(C)nc21
inactive: [1] 1.3% | [2] -1.5% | [3] -3.9%

O=C1CCCC(=O)C1=Cc1c[nH]c2ccccc12
inactive: [1] 3% | [2] 0.4% | [3] -6.4%

CCS(=O)(=O)Nc1cc(OC)c(OC)cc1Cc1nccc2cc(OC)c(OC)cc12
inactive: [1] 0.2% | [2] 0.4% | [3] -0.6%

CO/N=C(\C(=O)N[C@@H]1C(=O)N2C(C(=O)O)=C(COC(C)=O)CS[C@H]12)c1csc(N)n1 (stereo in doubt)
inactive: [1] 2.7% | [2] -1.1% | [3] -5.4%

CC1CCCc2sc3ncn(N)c(=N)c3c21 (stereo unspecified)
inactive: [1] 0.9% | [2] 0.3% | [3] -1.1%

CC(=O)N(CCC(Cc1ccccc1)c1ccc2c(c1)OCO2)Cc1ccc(Cl)cc1 (stereo unspecified)
inactive: [1] 3.5% | [2] 0.1% | [3] -1%

Nc1ccc2[nH]ncc2c1
inactive: [1] -1.8% | [2] -1.3% | [3] 2.9%

CCN1CCN(C(=O)N[C@@H](C(=O)N[C@@H]2C(=O)N3[C@@H]2SC(C)(C)[C@@H]3C(=O)O)c2ccccc2)C(=O)C1=O
inactive: [1] -1.5% | [2] 0.3% | [3] 1.4%

COc1c2occc2c(OC)c2c(=O)cc(C)oc12
inactive: [1] -0.3% | [2] -1.1% | [3] 4.5%

COC1CCN(Cc2cn(Cc3ccccc3)nc2-c2cc3ccccc3o2)CC1
inactive: [1] 2% | [2] -0.8% | [3] -3.3%

COc1ccc(CNC(=O)N[C@H](C(=O)O)C(C)C)cc1OC
inactive: [1] -0.7% | [2] -1.2% | [3] -8.3%

COc1cccc(OC)c1C(=O)Nc1nc2ccc([N+](=O)[O-])cc2s1
inactive: [1] 7.7% | [2] 3.3% | [3] 7.5%

COc1cc2cc(C)nc(Cc3cccc4ccccc34)c2cc1OC
inactive: [1] 5.3% | [2] 1.3% | [3] 3.2%

C[C@H](NC(=O)NCCc1ccccc1)C(=O)O
inactive: [1] 0.5% | [2] -0.2% | [3] -0.6%

CC(=O)Oc1cc(C(C)C)c(OCCN(C)C)cc1C
inactive: [1] 1.9% | [2] 2% | [3] 0.9%

COC(=O)c1cc(C(=O)NCCC(C)C)cc([N+](=O)[O-])c1
inactive: [1] -5.3% | [2] -2.3% | [3] 2.1%

COC(=O)c1ccc(OCCCCN2CC(C)OC(C)C2)cc1 (stereo unspecified)
inactive: [1] -4.5% | [2] 0.2% | [3] 4%

COc1ccccc1C(=O)Nc1cc2cc(Br)ccc2oc1=O
inactive: [1] 3.8% | [2] 1.1% | [3] 0.4%

O=C(NCCc1c[nH]c2ccccc12)c1cccnc1
inactive: [1] -2.9% | [2] -0.7% | [3] 1.1%

C=C(C)[C@@H]1CC=C(CN2CCC(N3CCC(C(=O)N4CCCC4)CC3)CC2)CC1
inactive: [1] 7.8% | [2] 0.8% | [3] -0.3%

CN(CCO)CC(O)Cn1cnc2c1c(=O)n(C)c(=O)n2C (stereo unspecified) (tested in a mixture with another compound)
inactive: [1] -0.4% | [2] 1.1% | [3] -3.6%

CCOc1ccc2ccccc2c1C(=O)N[C@@H]1C(=O)N2[C@@H]1SC(C)(C)[C@@H]2C(=O)O
inactive: [1] 5.4% | [2] 1.2% | [3] 0.3%

c1ccc2c(CC3=NCCN3)cccc2c1
inactive: [1] -3.3% | [2] -2.2% | [3] -9.2%

Cc1cc(C(C)(C)C)cc(C)c1CC1=NCCN1
inactive: [1] 1.3% | [2] 1.2% | [3] 1.8%

COc1ccc(C(=O)COc2ccc(F)cc2)c(O)c1
inactive: [1] 1% | [2] -1.3% | [3] -9.8%

COc1ccc(CCN(C)Cc2nc(Cc3ccc(OC)c(OC)c3)no2)cc1OC
inactive: [1] 1% | [2] -1% | [3] 6.9%

Cc1cc(=O)[nH]c(=S)[nH]1
inactive: [1] -3.5% | [2] -3.3% | [3] -7.5%

O=C(/C=C/c1ccc2c(c1)OCCCO2)c1ccc2ccccc2c1O
inactive: [1] 1.8% | [2] 1.1% | [3] -5.5%

CN1[C@@H](CC(=O)c2ccccc2)CCC[C@H]1C[C@H](O)c1ccccc1
inactive: [1] 3.2% | [2] -1% | [3] -2.2%

COc1ccc(N2C(=O)C3C(C2=O)C(C(=O)c2ccccc2)N2CCCC32)cc1 (stereo unspecified)
inactive: [1] 1.6% | [2] -0.2% | [3] -3.5%

CC(=O)N(C(C)=O)c1nc2nc(C)cc(C)n2n1
inactive: [1] 5.2% | [2] 0.6% | [3] 1.4%

O=C(CN1C(=O)/C(=C/c2cccc(Br)c2)SC1=S)Nc1cccnc1
inactive: [1] 1.8% | [2] -0.3% | [3] 4.2%

O=C(c1ccc(Cl)cc1)C1CCCN(C(=O)/C=C/c2ccccn2)C1 (stereo unspecified)
inactive: [1] 2.6% | [2] -0.7% | [3] 6%

COCCNC(=O)CSc1ccc(Cl)cc1
inactive: [1] 1.8% | [2] 0.7% | [3] 1.4%

CN(C)CCOC(C)(c1ccccc1)c1ccccn1 (stereo unspecified)
inactive: [1] 1.4% | [2] 0.5% | [3] -3.8%

CO[C@H]1C=CO[C@@]2(C)Oc3c(C)c(O)c4c(O)c(c(C=NN5CCN(C)CC5)c(O)c4c3C2=O)NC(=O)C(C)=CC=C[C@H](C)[C@H](O)[C@@H](C)[C@@H](O)[C@@H](C)[C@H](OC(C)=O)[C@@H]1C
inactive: [1] -7.2% | [2] 0.5% | [3] -7.3%

COc1ccccc1N=CC1=C(O)CC(c2ccccc2)CC1=O (stereo unspecified)
inactive: [1] 0.8% | [2] 2.2% | [3] -5%

N=C1C(c2ccccc2)=C(O)CN1CCCO
inactive: [1] -2.6% | [2] -1.3% | [3] -5%

Cn1cc(CN2CCC(C(=O)N3CCCCC3)CC2)c(-c2ccccc2F)n1
inactive: [1] 4% | [2] 0.2% | [3] 4.5%

COc1cccc2c(O)cc(=O)n(C)c12
inactive: [1] -7.7% | [2] -0.5% | [3] -8.1%

COc1cccc(C2CCCN2Cc2nc(CCC(C)C)no2)c1 (stereo unspecified)
inactive: [1] -2.5% | [2] -0.8% | [3] -7.6%

CCOc1ccc(C(=O)Nc2ccc(N3CCN(C(C)=O)CC3)cc2)cc1[N+](=O)[O-]
inactive: [1] 1.6% | [2] 0% | [3] 0.9%

Cc1ccc(S(=O)(=O)NC(=O)Nc2cc(C)ccc2F)cc1
inactive: [1] 3% | [2] -0.1% | [3] -4.1%

CCOCC(=O)Nc1nc2ccccc2s1
inactive: [1] -2.1% | [2] 1.5% | [3] -0.2%

CCC(C(=O)Nc1ccc2c(c1)OCCO2)c1ccccc1 (stereo unspecified)
inactive: [1] 0.7% | [2] -0.2% | [3] -1.8%

O=C(NCCc1c[nH]c2ccccc12)OCCSS(=O)(=O)O
inactive: [1] -4.5% | [2] -0.2% | [3] 3.7%

O=C(OCC(O)C(O)COC(=O)c1ccccc1)c1ccccc1 (stereo unspecified)
inactive: [1] -0.4% | [2] 0.6% | [3] 2.1%

COc1ccc2[nH]c3c(=O)n(/N=C/[C@H]4C(C)C=C(C)CC4C)c(=O)[nH]c3c2c1 (stereo partly specified)
inactive: [1] -1.7% | [2] -0.6% | [3] 7.1%

CC(C)Oc1cccc(C(=O)N2CCCC2)c1
inactive: [1] 2.3% | [2] -0.3% | [3] -5.2%

O=C1[C@@H]2CSCN2C(=O)CN1Cc1ccc(F)cc1
inactive: [1] 1.2% | [2] 0.7% | [3] 3.4%

CCOc1ccc(CC2CCC(=O)NC2=O)cc1 (stereo unspecified)
inactive: [1] -3% | [2] -0.5% | [3] -1.5%

O=C1OC(Nc2ccc3c(c2)OCO3)c2ccccc21 (stereo unspecified)
inactive: [1] 0.9% | [2] -1.8% | [3] -5.7%

CC(=O)[C@H]1[C@H](C#N)C[C@H]2[C@@H]3CC=C4C[C@@H](O)CC[C@]4(C)[C@H]3CC[C@@]21C
inactive: [1] 4.5% | [2] 1.4% | [3] 4.8%

N=c1ccn(CC(=O)NC(N)=O)c2ccccc12
inactive: [1] 3.3% | [2] 1.6% | [3] 3.1%

CCCCC[C@H](O)/C=C/[C@@H]1[C@@H](CCCCCCC(=O)O)[C@@H](O)C[C@H]1O
inactive: [1] -2.9% | [2] -1.3% | [3] 0.1%

Nc1nnc(-c2cccc(Cl)c2Cl)c(N)n1
inactive: [1] 1.3% | [2] 0.8% | [3] -5.9%

Cc1ccc(S(=O)(=O)N[C@@H](Cc2ccccc2)C(=O)CCl)cc1
inactive: [1] -3.3% | [2] 1.2% | [3] 3.4%

CC(=O)c1cccc(NC(=O)N[C@@H](CC(C)C)C(=O)O)c1
inactive: [1] -0.3% | [2] -1.7% | [3] -2.8%

COc1ccc2c(C=O)cn(C)c2c1
inactive: [1] 1.9% | [2] -0.9% | [3] 2.1%

O=C1CCc2cc(OCCCCc3nnnn3C3CCCCC3)ccc2N1
inactive: [1] -0.2% | [2] -0.9% | [3] -5.5%

CCCN(CCC)S(=O)(=O)c1ccc(C(=O)O)cc1
inactive: [1] 2.8% | [2] 1.1% | [3] 0%

CCOc1ccc(N2C(=O)CC(NCCNc3ccc([N+](=O)[O-])cn3)C2=O)cc1 (stereo unspecified)
inactive: [1] 0.9% | [2] 1.6% | [3] -3.4%
